Screening results deposited in PubChem BioAssay by National Center for Advancing Translational Sciences (NCATS).
HepG2 viability: kills HepG2 cells in TGF-b inhibitor counter-screen | HepG2 CAGA-GFP viability, ATP luminescence, 18 h | Potency, µM (doses to about 46.1 µM), for inactives: at the top dose activity change, negative = cytotoxicity, most hits filed as cytotoxic | 410,000 tested, 0.76% active | AID 588856
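HepG2 CAGA-GFP cells (1000/well, DMEM with 1% FBS) received compound, then TGF-beta at 500 pg/mL final, and were incubated 18 hours at 37 degrees C. Viability was read by CellTiter-Glo luminescence. Media-only wells were set as complete cell-killing and DMSO as no toxicity.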
ATXN2 expr inh: reduces ATXN2 reporter expression in HEK-293 cells; HEK-293 ATXN2-luciferase reporter, luminescence, 24 h; Potency, µM (highest dose often 57 µM), without a hit: at the top dose activity change, negative = inhibition, actives largely listed as inhibitors; 360,000 tested, 0.72% active; AID 1745845; also: % is scaled to controls: 0 for no effect and ±100 for the full control effect; nearly all actives have a fitted effect of over 55% in size
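ATXN2-luciferase reporter cells (luciferase flanked by upstream and downstream ATXN2 gene portions) were treated 24 h at 37 °C with compounds at up to 57 uM. SteadyGlo luminescence gave expression; GF-AFC fluorescence gave viability.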
TDP1 cell CPT: DT40-hTDP1 cell growth loss with CPT; Potency, µM (titrated, usually from 46.2 µM), without a hit: at the top dose activity change, negative = growth inhibition, usual class: inhibitors; AID 686979; 420,000 tested, 12% active; chicken DT40 Tdp1-/-;hTDP1 cells + 20 nM CPT, ATP luminescence, 48 h; also: % is scaled to controls: 0 for no effect and ±100 for the full control effect; nearly all actives have a fitted effect of over 55% in size
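Cell growth measured by CellTiter-Glo luminescence after a minimum 48 h, 37 C compound exposure with 20 nM CPT in Tdp1-knockout DT40 cells stably expressing hTDP1, seeded 400/well; qHTS titration format.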
TGFb SMAD3 inh: inhibitors of TGF-b signaling. HepG2 CAGA-GFP TGF-b/SMAD3 reporter, GFP fluorescence, 18 h; TGF-beta stimulated, 500 pg/mL final. Potency, µM (highest dose often 46.1 µM), inactives show at the top dose activity, negative = inhibition, actives largely listed as inhibitors. 410,000 tested, 1.2% active. AID 588855; also: % is scaled to controls: 0 for no effect and ±100 for the full control effect; nearly all actives have a fitted effect of over 65% in size
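GFP signal (ex488/em500-530) from TGF-beta-stimulated HEPG2 CAGA-GFP cells, 500 pg/mL final, 18 h at 37 degrees C in DMEM plus 1% FBS, normalized to unstimulated and DMSO-stimulated controls.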
S2 tox: viability counter-screen for ATXN expression inhibitors; S2 cells (HEK-293 line with an ATXN2-luciferase reporter) viability, CellTiter-Fluor protease fluorescence, 24 h; AID 651635; Potency, µM (doses to about 56.7 µM), actives largely listed as cytotoxic; 400,000 tested, 0.49% active; also: nearly all actives have a fitted effect of over 40% in size
DT40 TDP1 no CPT: qHTS for Inhibitors of human tyrosyl-DNA phosphodiesterase 1 (TDP1): qHTS in cells in absence of CPT; 420,000 tested, 15% active; DT40 Tdp1-/- hTDP1 cells, no CPT, ATP luminescence, 48 h; AID 686978, 2013; Potency, µM (titrated, usually from 46.2 µM), for inactives: at the top dose activity change, negative = growth inhibition, most hits filed as inhibitors; also: % is scaled to controls: 0 for no effect and ±100 for the full control effect; nearly all actives have a fitted effect of over 55% in size
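Chicken DT40 Tdp1-/- cells complemented with human TDP1, screened without camptothecin (DMSO vehicle only), 400 cells/well. Compounds pin-transferred, cells incubated at 37 °C for at least 48 hr. Growth read as ATP-dependent luminescence (CellTiter-Glo, 30 min at RT).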
Starred values were filed as active, the others as inactive. Rows were chosen to be rich in hits. Some 17% of all compounds tested hit in one or more screens of this group. Calls follow the shape of the dose curve; as a rule, active = well fitted curve in the direction sought with a large enough effect; inconclusive = small, poorly fitted or top-dose-only effect, or another doubt; inactive = no such curve, though single readings can be large; an effect the other way counts as inactive or inconclusive. Potency is read from the fitted curve at half-maximal effect.

How did COc1cc(OC)c(CN2CCCN(C)CC2)cc1Br do in these assays?
HepG2 viability: 0%; ATXN2 expr inh: -11%; TDP1 cell CPT: -6%; TGFb SMAD3 inh: 13%; S2 tox: inactive; DT40 TDP1 no CPT: -1%

Results for CSCCC(NC(=O)c1ccc(Cl)c([N+](=O)[O-])c1)C(=O)N1CCN(C/C=C/c2ccccc2)CC1 (stereo unspecified) ?
HepG2 viability: -12%; ATXN2 expr inh: inconclusive; TDP1 cell CPT: 18µM*; TGFb SMAD3 inh: -16%; S2 tox: inconclusive; DT40 TDP1 no CPT: inconclusive

What do the screens show for `Nc1nonc1C(=O)NCCNCc1cc(Br)ccc1OCc1ccccc1F`?
HepG2 viability: -59%; ATXN2 expr inh: inconclusive; TDP1 cell CPT: 21µM*; TGFb SMAD3 inh: 0%; S2 tox: inactive; DT40 TDP1 no CPT: 21µM*

How did COc1ccc(CN2CCC(C(=O)Nc3ccc(Oc4ccccc4)nc3)CC2)cc1F do in these assays?
HepG2 viability: -26%; ATXN2 expr inh: -13%; TDP1 cell CPT: 21µM*; TGFb SMAD3 inh: 0%; S2 tox: inactive; DT40 TDP1 no CPT: 18µM*

What do the screens show for `O=C(CSc1nnc(COc2ccc(Cl)cc2)o1)N(c1ccccc1)C1CCS(=O)(=O)C1` (stereo unspecified)?
HepG2 viability: -16%; TDP1 cell CPT: inconclusive; TGFb SMAD3 inh: -20%; S2 tox: inconclusive; DT40 TDP1 no CPT: 13µM*

Results for O=C1N=c2ccccc2=C1c1sc(=S)n(NC(=O)c2ccccc2)c1O ?
HepG2 viability: -22%; ATXN2 expr inh: 34%; TDP1 cell CPT: 18µM*; TGFb SMAD3 inh: inconclusive; S2 tox: inactive; DT40 TDP1 no CPT: inconclusive

Results for CN1CCN(c2ncc3c(n2)CCN(Cc2cc(Br)cs2)C3)CC1 ?
HepG2 viability: -18%; ATXN2 expr inh: -11%; TDP1 cell CPT: 16µM*; TGFb SMAD3 inh: 20%; S2 tox: inconclusive; DT40 TDP1 no CPT: inconclusive

How did O=C(Cc1ccccc1)N/N=C/c1cc(Br)cc(Br)c1O do in these assays?
HepG2 viability: -20%; ATXN2 expr inh: inconclusive; TDP1 cell CPT: inconclusive; TGFb SMAD3 inh: 0%; S2 tox: inactive; DT40 TDP1 no CPT: inconclusive

What do the screens show for `CCOCCCN1C(=O)CN(C2CCCCCC2)C(=O)C1c1ccc(OC)cc1` (stereo unspecified)?
HepG2 viability: -18%; ATXN2 expr inh: 24%; TDP1 cell CPT: 7.9µM*; TGFb SMAD3 inh: -28%; S2 tox: inactive; DT40 TDP1 no CPT: inconclusive

What do the screens show for `Cc1nn(-c2ccccc2)c(Cl)c1/C=N/NC(=O)CNC(=O)c1ccccc1Cl`?
HepG2 viability: -37%; ATXN2 expr inh: 8%; TDP1 cell CPT: 21µM*; TGFb SMAD3 inh: -4%; S2 tox: inactive; DT40 TDP1 no CPT: inconclusive

Results for CN(C)CCNc1nc2sc3c(c2c(=O)n1-c1ccc(F)cc1)CCCCC3 ?
HepG2 viability: -23%; ATXN2 expr inh: -1%; TDP1 cell CPT: 21µM*; TGFb SMAD3 inh: inconclusive; S2 tox: inactive; DT40 TDP1 no CPT: inconclusive

Results for Cn1cc(-c2nc3cnc(Oc4ccccc4)nc3n(Cc3cccs3)c2=O)c2ccccc21 ?
TDP1 cell CPT: -15%; DT40 TDP1 no CPT: -4%

How did COc1ccc(CNC(=O)COC(=O)c2ccc(Br)o2)cc1 do in these assays?
HepG2 viability: 0%; TDP1 cell CPT: -6%; TGFb SMAD3 inh: 0%; S2 tox: inactive; DT40 TDP1 no CPT: -8%

What do the screens show for `OC(CNCc1ccccc1)(c1ccc(F)cc1)c1ccc(F)cc1`?
HepG2 viability: -54%; TDP1 cell CPT: inconclusive; TGFb SMAD3 inh: 0%; DT40 TDP1 no CPT: 18µM*

What do the screens show for `COc1ccccc1CNC(=O)COc1cc(=O)n(C)c2ccccc12`?
HepG2 viability: -2%; ATXN2 expr inh: 0%; TDP1 cell CPT: -28%; TGFb SMAD3 inh: -13%; S2 tox: inactive; DT40 TDP1 no CPT: inconclusive

How did CCN(CC)c1ccc(NC(=O)CCc2nc3cccnc3n2Cc2cccs2)c(C)c1 do in these assays?
HepG2 viability: -11%; TDP1 cell CPT: inconclusive; TGFb SMAD3 inh: 10%; DT40 TDP1 no CPT: inconclusive

What do the screens show for `Cc1ccc(-n2c(=O)c3c(cnn3C)n(CC(=O)Nc3c(C)cccc3C)c2=O)cc1`?
HepG2 viability: -6%; ATXN2 expr inh: 1%; TDP1 cell CPT: -10%; TGFb SMAD3 inh: -24%; S2 tox: inactive; DT40 TDP1 no CPT: -10%

Results for Cc1cc(/C([O-])=C(/C(=S)Nc2ccc(F)cc2)[n+]2ccccc2)c(C)n1Cc1ccccc1Cl ?
HepG2 viability: -16%; TDP1 cell CPT: 21µM*; TGFb SMAD3 inh: -25%; S2 tox: inactive; DT40 TDP1 no CPT: 23µM*

Results for CCCCOc1ccc(C2c3c(-c4ccccc4O)n[nH]c3C(=O)N2Cc2ccncc2)cc1OC (stereo unspecified) ?
HepG2 viability: -27%; TDP1 cell CPT: inconclusive; TGFb SMAD3 inh: inconclusive; DT40 TDP1 no CPT: 23µM*

Results for O=C(c1ccco1)N1CCN(C(c2coc3ccc(Cl)cc3c2=O)c2nnnn2C2CCCC2)CC1 (stereo unspecified) ?
HepG2 viability: -13%; ATXN2 expr inh: 5%; TDP1 cell CPT: inconclusive; TGFb SMAD3 inh: 0%; S2 tox: inactive; DT40 TDP1 no CPT: inconclusive

What do the screens show for `Cc1ccc2oc(-c3ccc(C)c(NC(=O)/C=C/c4ccco4)c3)nc2c1`?
HepG2 viability: -18%; ATXN2 expr inh: 30%; TDP1 cell CPT: -19%; TGFb SMAD3 inh: -11%; S2 tox: inactive; DT40 TDP1 no CPT: -24%

Results for O=C(C1=NNC2C(=O)N(c3ccccc3)C(=O)C12)c1nc(Cl)ccc1Cl (stereo unspecified) ?
HepG2 viability: 17%; ATXN2 expr inh: -16%; TDP1 cell CPT: 15%; TGFb SMAD3 inh: -1%; S2 tox: inactive; DT40 TDP1 no CPT: -11%

What do the screens show for `COc1ccc(C(=O)N2CCc3cc4c(cc3C2C)OCCCO4)cc1` (stereo unspecified)?
HepG2 viability: -37%; ATXN2 expr inh: -18%; TDP1 cell CPT: 21µM*; TGFb SMAD3 inh: inconclusive; S2 tox: inactive; DT40 TDP1 no CPT: 21µM*
